Assay results: ChEMBL document CHEMBL3988442, “University of Dundee, Small-Polar-MMV Screening Library” (2021)

Target: AMP-activated protein kinase, AMPK (Homo sapiens) (UniProt P54646+O43741+P54619+Q9UGJ0+Q9Y478+Q13131+Q9UGI9)
Experiment: AMP-dependent Kinase enzyme assay. An in vitro enzyme assay that detects ADP turnover that is directly proportional to AMPK activity. This uses naive AMPK that is activated during the assay with MK-8722
Format: functional
Design: scale not given: direction of the effect not stated beside the values
Conditions: 30 µM

| Structure (SMILES) | Percent Effect [%] |
| --- | --- |
| COCCN1C(=O)[C@H]2CC[C@@H]1CN(S(=O)(=O)c1ccc(C#N)cc1)C2 | 10.8 |
| NC(=O)c1cc(C2CCCN(Cc3ccc4c(c3)OCCO4)C2)n[nH]1 (centres undefined) | 3.64 |
| CS(=O)(=O)NCc1cccc(COC2CCCCC2)c1 | 4.87 |
| Cc1nc(CN(C)S(=O)(=O)c2ccccc2C(F)(F)F)no1 | 4.4 |
| CN(C)CC(=O)NC1CC(C)(C)Cc2nc(C(C)(C)C)ncc21 (centres undefined) | -0.385 |
| CC(C)n1nccc1CN1Cc2nccn2CC1c1ccccc1 (centres undefined) | -2.65 |
| Cn1cc(CN(C(=O)c2ccc3ncsc3c2)C2CC2)cn1 | 10.2 |
| Cc1nc(C)c(C(=O)N2CCCc3c(F)cccc32)o1 | -0.713 |
| O=C(CNc1ccc(OC2CCOC2)cc1)NCc1ccco1 (centres undefined) | 7.98 |
| CN1CCCC(c2cccc(-c3ccccc3F)n2)C1 (centres undefined) | 16.2 |
| Cc1nc(N(C)C)ncc1C(=O)N(Cc1ccncc1)CC1CCCO1 (centres undefined) | -6.01 |
| COc1ncccc1CNCc1cnc(N2CCOCC2)nc1 | -1.53 |
| Cc1cc(Cl)c(C)c(S(=O)(=O)N2CCN(Cc3ccncc3)CC2)c1Cl | -2.88 |
| CN1CC2(CCN(C(=O)c3ccc(=O)n(C)c3)CC2)CC1=O | -1.98 |
| COCC(C)NC(=O)N1CCN(S(C)(=O)=O)CC1 (centres undefined) | 11.4 |
| O=C(NCCCNc1cccnc1)c1ccc2nccn2c1 | -8.67 |
| CCOCCC(=O)N(CCC#N)c1ccc(C)c(C)c1 | -0.0952 |
| Cc1ccc2[nH]c(CNC(=O)C3CC4(CCNCC4)CN3C)nc2c1C (centres undefined) | -16.1 |
| CCC(O)Cn1nc(-c2ccc(C(=O)O)cc2)cc1-c1ccc(F)cc1 (centres undefined) | 12 |
| CC(NC(=O)N1CCCN(C)CC1)c1ccc2c(c1)OCCO2 (centres undefined) | 3.15 |
| Cc1ccc2nc(CNCCCOc3ccccc3)cc(O)c2c1 | 2.49 |
| Cc1nsc(C(=O)NCCc2ccccc2)n1 | 3.51 |
| Cc1nc(CC(C)C)cc(C(=O)N2C[C@@H](CN(C)C)[C@@H](CO)C2)n1 | -4.49 |
| CCOc1ccccc1C(C(=O)O)N(C)Cc1nnc(C)o1 (centres undefined) | 4.89 |
| O=C(Cn1ccc(=O)[nH]c1=O)NCc1cccnc1OCC(F)(F)F | -4.52 |

| Structure (SMILES) | Percent Effect [%] |
| --- | --- |
| Cc1[nH]nc(CCC(=O)N2CCc3c(nc[nH]c3=O)C2)c1C | 4.58 |
| COC(=O)C1CCN(C(=O)Cn2ccc(-c3ccc(F)cc3)n2)CC1 | -0.768 |
| Cc1noc(C2CCN(Cn3cc(Cl)cn3)CC2)n1 | 2.75 |
| O=C(C1CCCOC1)N1CCN(CC(F)(F)F)c2ccccc21 (centres undefined) | 6.14 |
| CC(C)(C)NC(=O)CN1CCNCC1 | 1.56 |
| CC1(C)OC(=O)N(CCOc2ccc(F)cc2)C1=O | 5.04 |
| COc1ccccc1C(NC(=O)CN(C)C(C)C)c1noc(C)n1 (centres undefined) | -4.19 |
| Cc1occc1C(=O)Nc1ccc(C(=O)NC[C@H]2CCCN2)cc1 | -9.02 |
| COCCN(Cc1sccc1C)C(=O)COc1ccccc1O | 2.3 |
| CC(=O)Nc1ccc(CNC(=O)CNCc2nnc(C)o2)cc1 | -8.94 |
| CCn1cnnc1CNS(=O)(=O)N1CCCC1c1ccc(C)o1 (centres undefined) | 0.967 |
| CN1CC2(CCN(C(=O)CCCOCc3ccccc3)C2)OC1=O (centres undefined) | 9.85 |
| COc1ccc(C(C)NCCc2ccc(NC(C)=O)cc2)c(OC)c1 (centres undefined) | 8.45 |
| Cc1cc(N2CCCC2)nc(CNS(=O)(=O)Cc2ccccc2)n1 | 5.01 |
| CCc1cc(N2CCC(NCCc3ccccc3F)CC2)nc(C)n1 | 1.26 |
| COc1cc(OC)cc(-c2cccc3c2OC(CN)C3)c1 (centres undefined) | -5.59 |
| CC1(C)Cc2nc(C(C)(C)C)ncc2C(NC(=O)C2(N)CC2)C1 (centres undefined) | -16.9 |
| Fc1ccc(N2CCN(CCCc3cn[nH]c3)CC2)cc1 | 3.93 |
| NC(=O)c1cn[nH]c1NC(=O)c1ccc2c(c1)OCO2 | 5.07 |
| Cc1cccnc1NC(=O)c1ccc(F)c(S(=O)(=O)N2CCC2)c1 | -5.84 |
| CC(C)(C)C(NC(=O)CCS(C)(=O)=O)c1ccc(F)cc1F (centres undefined) | 0.0332 |
| Cc1cc(-c2cnc(N3CCN(C)CC3)nc2C(C)C)on1 | 16.2 |
| Cc1noc(C)c1S(=O)(=O)N1CCC(n2cccn2)CC1 | -5.45 |
| COC(=O)c1ccc(N2CCN(C(=O)CCCc3cn[nH]c3)CC2)cc1 | 6 |
| Cc1nc(CN2CCN(CC(O)CN3CCOCC3)CC2)oc1C (centres undefined) | -2.09 |

| Structure (SMILES) | Percent Effect [%] |
| --- | --- |
| CC(c1ncc(-c2ccccc2)o1)N1CCN(C(=O)C(C)(C)C)CC1 (centres undefined) | 12.7 |
| Cc1ncsc1C(=O)N1CC[C@@]2(O)CCN(C(=O)N3CCCC3)C[C@H]2C1 | -1.97 |
| Cc1nn(C(C)C)c(C)c1CN1CCN(C2CCCCC2)C(=O)C1 | 8.49 |
| CC(C)C(=O)NCC(=O)N1CCC2(CC1)c1ccccc1[C@@H](N)[C@@H]2O | 3.94 |
| Cc1cccc(NC(=O)N2CCOCC(CN(C)C)C2)c1C (centres undefined) | -2.2 |
| CCc1nnc2n1CCN(c1nc(C)cc(N(C)C)n1)C2 | -7.79 |
| Cc1ccc(-c2cc(CS(=O)(=O)NC3CCCNC3=O)on2)cc1 (centres undefined) | 5.82 |
| COc1cc(-c2cccc3c2OC(CN)C3)ccc1O (centres undefined) | 59.7 |
| O=C(Nc1ccc(I)cc1C(=O)NCCN1CCOCC1)c1ccco1 | 12.6 |
| CN(CCc1ccccn1)C(=O)c1cccs1 | 6.23 |
| CC(c1nc(C2CC2)no1)N1CCc2c(ncn2C)C1 (centres undefined) | 12 |
| COc1ccc(C(=O)N2C[C@@H](O)[C@H](NCc3cnc(C)cn3)C2)cc1 | -12.3 |
| CC(C)c1noc(C(C)N2CCC(c3nc4ccccc4o3)CC2)n1 (centres undefined) | 0.506 |
| CC1(C)Cc2nc(C(C)(C)C)ncc2C(NC(=O)CN)C1 (centres undefined) | -5.88 |
| CC1(C)OC(=O)N(CCCC(=O)c2ccc(F)cc2)C1=O | -8.28 |
| CCCc1ccc(CN2CCC3(CCC(=O)N(C(C)C(=O)O)C3)CC2)o1 (centres undefined) | 31.1 |
| Cc1ccc(CN(C)C(=O)CNC(C)(C)c2noc(C(C)(C)C)n2)o1 | -1.82 |
| CSCC[C@H](NC(C)=O)C(=O)N(C)Cc1ccc(-n2cccn2)cc1 | -8.05 |
| Fc1cccc(-c2n[nH]cc2-c2nc(CN3CCOCC3)no2)c1 | 5.95 |
| CC(c1nc(-c2ccccc2)no1)N1CCc2c(ncn2C2CC2)C1 (centres undefined) | 10.5 |
| Cc1cc(C)n(C2CN(c3nc(-c4ccncc4)nc4c3CCC4)C2)n1 | 2.99 |
| CN1CCCC(CCC(=O)N2CCc3c(nc(CC4CC4)[nH]c3=O)C2)C1 (centres undefined) | 10.8 |
| Cc1cc(NC(=O)NCCC(=O)N2CCCc3ccccc32)no1 | -0.372 |
| CS(=O)(=O)NC(=O)c1ccn(-c2cccc(Br)c2)n1 | 2.69 |
| Cc1cccc(COc2ccc(C(C)NC(=O)CNC(N)=O)cc2)c1 (centres undefined) | 1.42 |

| Structure (SMILES) | Percent Effect [%] |
| --- | --- |
| Cc1ccc(Oc2cc(CN)ccn2)cc1C | -98.1 |
| CN(Cc1ccccc1)S(=O)(=O)N1C[C@H](C2CC2)[C@@H](N)C1 | -0.41 |
| Cc1noc(CN(C)c2ccccc2)n1 | 5.44 |
| CCc1ccsc1C(=O)NC(C#N)CC(C)C (centres undefined) | -7.05 |
| Cc1ccnc(NC(=O)c2ccc(F)c(S(=O)(=O)NC3CC3)c2)c1 | -7.9 |
| COCc1ncc(CN2CCC3(CCC(=O)N(CC(C)O)C3)CC2)cn1 (centres undefined) | -3.44 |
| Cc1nnc(NC(=O)NCCN(C(=O)OC(C)(C)C)C2CC2)s1 | -6.8 |
| CC(C)CC(=O)N1Cc2ccccc2CC1C(=O)Nc1nncs1 (centres undefined) | -25.1 |
| COc1ccc(CC(C)Nc2cccc(SC)c2)cc1 (centres undefined) | -5.64 |
| CN(Cc1ccccc1F)Cc1cc2c(cc1Br)OCCO2 | -3.17 |
| O=C(CCCN1CCCCC1)N[C@H](C(=O)O)c1cccc(F)c1F | 6.38 |
| N#CCCN(CCC#N)C(=O)c1cccc(N2CCNC2=O)c1 | -2.85 |
| CCCC(=O)NCCc1cc(NC)nc(-c2ccccn2)n1 | -2.74 |
| COCCS(=O)(=O)NCc1ccc(N(C)C)c(C)c1 | 6.36 |
| O=C(NCc1ccon1)Nc1cc(F)ccc1N1CCCCC1 | 5.82 |
| Cc1nc(NC(=O)C(C)N(C)Cc2ccc3c(c2)OCO3)sc1C (centres undefined) | 6 |
| COc1ccccc1N1CCCC(NC(=O)Nc2cccnc2)C1 (centres undefined) | -1.53 |
| CN(CC(=O)NC(C)(C)C)Cc1cccc2c1OCCO2 | -9.42 |
| Cc1cc(CN(C)C(=O)Nc2ccccc2C)no1 | 9.79 |
| O=C(NCCCn1cccn1)C1COCC(=O)N1Cc1ccccc1 (centres undefined) | -3.92 |
| COc1ncnc(N)c1CNCCc1ccc(-n2cccn2)cc1 | 6.72 |
| CCC[C@@H]1CN(c2cncc(C(=O)N3CCOCC3)n2)C[C@H]1N(C)C | 14.3 |
| CCC(NC(=O)C(C)(C)C)c1ccccc1C (centres undefined) | 5.82 |
| COc1cc2c(cc1OC)CN(C(=O)NCC1CCCO1)CC2 (centres undefined) | -8.87 |
